Laboratory results: PubChem BioAssay (NCI)
About 79,000 compounds went through this panel and 15% of them were active in at least one assay; those are over-represented in the sample as a whole. Activity calls are given as the source filed them. Rule as the data show it: active = growth inhibition above about 70%; inactive = the rest.

Experiments:
[1] = NCI Yeast Anticancer Drug Screen. Data for the rad52 strain (AID 147);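 also: 0% = growth of vehicle-treated control cultures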; details: S. cerevisiae rad52 mutant growth inhibition, hits give high values
How it was run: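 Measured: yeast growth inhibition. System: strain with a defined DNA damage repair alteration. Reference: vehicle-treated control cultures.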

[2] = NCI Yeast Anticancer Drug Screen. Data for the wt1 strain (AID 149);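 also: 0% = growth of vehicle-treated wt1 cultures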; details: S. cerevisiae wt1 strain (SPY 50644) growth inhibition, hits give high values
How it was run: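 Using yeast strain wt1, compound-induced growth inhibition was determined against vehicle-treated cultures.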

[3] = NCI Yeast Anticancer Drug Screen. Data for the rad50EPP+ strain (AID 151);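 also: 0% = growth of vehicle-treated control cultures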; details: S. cerevisiae rad50 mutant strain, hits give high values
How it was run: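 One strain with a rad50 alteration (rad50EPP+) was compound-treated, its growth then compared to that of vehicle controls.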

[4] = NCI Yeast Anticancer Drug Screen. Data for the rad50 strain (AID 155);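 also: 0% = growth of vehicle-only cultures of the same strain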; details: S. cerevisiae rad50 strain growth inhibition, hits give high values
How it was run: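 Relative growth inhibition (compound vs vehicle) was measured in yeast with a defined repair-gene alteration.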

[5] = NCI Yeast Anticancer Drug Screen. Data for the mec2-1 strain (AID 157); details: S. cerevisiae mec2-1 strain, hits give high values
How it was run: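 Test agents were screened against the mec2-1 yeast strain, with defined DNA repair or cell cycle alteration. Growth was scored as inhibition against vehicle-only controls.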

[6] = NCI Yeast Anticancer Drug Screen. Data for the sgs1 mgt1 strain (AID 161);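 also: 0% = growth of cultures given vehicle only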; details: S. cerevisiae sgs1 mgt1 strain, hits give high values
How it was run: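 Inhibition of yeast growth, normalised to vehicle-treated controls, is reported for a strain bearing genetic alterations in DNA damage repair.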

[7] = NCI Yeast Anticancer Drug Screen. Data for the CLN2oe strain (AID 163);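 also: 0% = growth of vehicle-only control cultures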; details: S. cerevisiae CLN2oe strain, hits give high values
How it was run: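 Here, growth inhibition in a cell-cycle-altered yeast strain after compound exposure was quantified against vehicle control growth.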

[8] = NCI Yeast Anticancer Drug Screen. Data for the cln2 rad14 strain (AID 165);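 also: 0% = growth equal to vehicle treated cultures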; details: S. cerevisiae cln2 rad14 strain, hits give high values
How it was run: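 Growth of compound-exposed yeast (cln2 rad14 genotype) measured and expressed as inhibition relative to vehicle.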

[9] = NCI Yeast Anticancer Drug Screen. Data for the bub3 strain (AID 167); details: S. cerevisiae bub3 mutant strain, hits give high values
How it was run: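 Screening used yeast with an engineered genetic alteration affecting cell cycle control. Compound-exposed cultures were compared with vehicle cultures, and reduced growth was taken as inhibition.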

[10] = NCI Yeast Anticancer Drug Screen. Data for the wt2 strain (AID 169);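 also: 0% = growth of vehicle-treated yeast cultures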; details: S. cerevisiae wt2 strain growth inhibition, hits give high values
How it was run: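 Genetically defined yeast strains from a DNA-repair/cell-cycle panel were used. Compound-exposed yeast growth was measured, and the inhibition was calculated relative to vehicle treatment.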

[11] = NCI Yeast Anticancer Drug Screen. Data for the mlh1 strain (AID 171);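 also: 0% = growth of vehicle-treated control cultures of the same strain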; details: S. cerevisiae mlh1 strain growth inhibition, hits give high values
How it was run: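 Here the genetically defined yeast mutant is grown with each compound, and the extent to which its growth falls below that of vehicle-exposed cells is reported.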

[12] = NCI Yeast Anticancer Drug Screen. Data for the sgs1 strain (AID 173);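 also: 0% = growth of vehicle-only control cultures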; details: S. cerevisiae sgs1 mutant, hits give high values
How it was run: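 Relative growth inhibition, referenced to vehicle, was determined in a yeast strain with a defined alteration affecting DNA damage repair or cell cycle control after compound exposure.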

[13] = NCI Yeast Anticancer Drug Screen. Data for the mlh1 rad18 strain (AID 175); details: S. cerevisiae mlh1 rad18 strain growth inhibition, hits give high values
How it was run: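 In this whole-cell yeast screen, a strain with altered DNA damage repair is challenged with compound, and its growth is measured against matched vehicle-treated controls.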

[14] = NCI Yeast Anticancer Drug Screen. Data for the rad18 strain (AID 177); details: S. cerevisiae rad18 mutant growth inhibition, hits give high values
How it was run: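 Screen uses a yeast strain with a defined lesion in DNA damage repair; compound effect is read as loss of growth compared to untreated vehicle cultures.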

[15] = NCI Yeast Anticancer Drug Screen. Data for the rad14 strain (AID 159);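 also: 0% = growth of vehicle-treated control cultures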; details: S. cerevisiae rad14 strain growth inhibition, hits give high values
How it was run: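 Screen for anticancer potential: a yeast strain altered in DNA damage repair is grown with compound, and reduced growth is quantified against vehicle controls.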

[16] = at 5.0 µM (retest, dose inferred, filed as 0.5)
[17] = at 50.0 µM (retest, dose inferred, filed as 5.0)

Measured: growth inhibition

O=C1OC2C(O)COC2(OCc2c[nH]c3ccccc23)C1O (stereo unspecified) (tested in a mixture with another compound)
inactive: [1]; at 1.2 µM -2% | [1]; at 3.7 µM -1% | [1]; at 11.0 µM 1% | [1]; at 33.0 µM 24% | [2]; at 1.2 µM -1% | [2]; at 3.7 µM -1% | [2]; at 11.0 µM 0% | [2]; at 33.0 µM 12% | [3]; at 1.2 µM -5% | [3]; at 3.7 µM 3% | [3]; at 11.0 µM 7% | [3]; at 33.0 µM 14% | [3]; at 100.0 µM 15% | [4]; at 1.2 µM 2% | [4]; at 3.7 µM 5% | [4]; [16] 1% | [4]; at 11.0 µM 19% | [4]; at 33.0 µM 26% | [4]; [17] 15% | [4]; at 50.0 µM 66.4% | [5]; at 1.2 µM 0% | [5]; at 3.7 µM 1% | [5]; [16] -3% | [5]; at 11.0 µM 1% | [5]; at 33.0 µM 12% | [5]; [17] 22% | [5]; at 50.0 µM 49.1% | [6]; [16] -3% | [6]; [17] 48% | [6]; at 50.0 µM 66.5% | [7]; at 1.2 µM 1% | [7]; at 3.7 µM 1% | [7]; at 11.0 µM 0% | [7]; at 33.0 µM 9% | [7]; at 100.0 µM 54% | [8]; [16] -2% | [8]; [17] 36% | [8]; at 50.0 µM 42.4% | [9]; at 1.2 µM 0% | [9]; at 3.7 µM 3% | [9]; [16] -1% | [9]; at 11.0 µM 3% | [9]; at 33.0 µM 22% | [9]; [17] 46% | [9]; at 50.0 µM 6.5% | [10]; at 1.2 µM -2% | [10]; at 3.7 µM 7% | [10]; at 11.0 µM 0% | [10]; at 33.0 µM 5% | [11]; at 1.2 µM -1% | [11]; at 3.7 µM -2% | [11]; at 11.0 µM -2% | [11]; at 33.0 µM 11% | [12]; at 1.2 µM -1% | [12]; at 3.7 µM 0% | [12]; at 11.0 µM 3% | [12]; at 33.0 µM 43% | [13]; [16] -3% | [13]; [17] 26% | [14]; at 1.2 µM 0% | [14]; at 3.7 µM 2% | [14]; at 11.0 µM 9% | [14]; at 33.0 µM 68%
active: [1]; at 100.0 µM 84% | [2]; at 100.0 µM 88% | [4]; at 100.0 µM 95% | [5]; at 100.0 µM 91% | [9]; at 100.0 µM 92% | [10]; at 100.0 µM 75% | [11]; at 100.0 µM 87% | [12]; at 100.0 µM 92% | [13]; at 50.0 µM 88.9% | [14]; at 100.0 µM 96%

O=C(/C=C/c1cccc2ccccc12)c1ccc(Cl)cc1
inactive: [1]; at 1.2 µM 7% | [1]; at 3.7 µM 7% | [1]; at 11.0 µM 7% | [1]; at 33.0 µM -4% | [1]; at 100.0 µM -13% | [2]; at 1.2 µM -30% | [2]; at 3.7 µM -19% | [2]; at 11.0 µM -28% | [2]; at 33.0 µM -34% | [2]; at 100.0 µM -45% | [3]; at 1.2 µM -3% | [3]; at 3.7 µM 4% | [3]; at 11.0 µM 9% | [3]; at 33.0 µM 0% | [3]; at 100.0 µM -12% | [4]; at 1.2 µM 24% | [4]; at 3.7 µM 27% | [4]; [16] 37% | [4]; at 11.0 µM 24% | [4]; at 33.0 µM 13% | [4]; at 100.0 µM 13% | [5]; at 1.2 µM 11% | [5]; at 3.7 µM 14% | [5]; [16] 67% | [5]; at 11.0 µM -2% | [5]; at 33.0 µM -6% | [5]; at 100.0 µM -12% | [15]; at 1.2 µM -28% | [15]; at 3.7 µM -23% | [15]; at 11.0 µM -30% | [15]; at 33.0 µM -38% | [15]; at 100.0 µM -35% | [6]; [16] -3% | [6]; [17] 42% | [7]; at 1.2 µM 5% | [7]; at 3.7 µM 4% | [7]; at 11.0 µM -27% | [7]; at 33.0 µM -35% | [7]; at 100.0 µM -43% | [8]; [16] 28% | [8]; [17] -7% | [9]; at 1.2 µM 6% | [9]; at 3.7 µM 11% | [9]; [16] 2% | [9]; at 11.0 µM 9% | [9]; at 33.0 µM 7% | [9]; [17] 17% | [9]; at 100.0 µM -6% | [11]; at 1.2 µM -33% | [11]; at 3.7 µM -24% | [11]; at 11.0 µM -34% | [11]; at 33.0 µM -46% | [11]; at 100.0 µM -49% | [12]; at 1.2 µM -21% | [12]; at 3.7 µM -22% | [12]; at 11.0 µM -27% | [12]; at 33.0 µM -34% | [12]; at 100.0 µM -48% | [13]; [16] 35% | [14]; at 1.2 µM 3% | [14]; at 3.7 µM 9% | [14]; at 11.0 µM 5% | [14]; at 33.0 µM 13% | [14]; at 100.0 µM 14%
active: [4]; [17] 98% | [4]; at 50.0 µM 83.5% | [5]; [17] 99% | [5]; at 50.0 µM 74.6% | [13]; [17] 99% | [13]; at 50.0 µM 80.4%

Nc1ccc2c(c1)sc1ccccc12
active: [1]; at 100.0 µM 99% | [2]; at 100.0 µM 99% | [3]; at 33.0 µM 89% | [3]; at 100.0 µM 98% | [4]; at 50.0 µM 85.4% | [4]; at 100.0 µM 99% | [5]; at 100.0 µM 99% | [15]; at 100.0 µM 98% | [9]; at 50.0 µM 92.5% | [9]; at 100.0 µM 99% | [10]; at 100.0 µM 99% | [11]; at 100.0 µM 99% | [12]; at 100.0 µM 99% | [13]; at 50.0 µM 94.2% | [14]; at 100.0 µM 99%
inactive: [1]; at 1.2 µM -3% | [1]; at 3.7 µM 2% | [1]; at 11.0 µM 3% | [1]; at 33.0 µM 30% | [2]; at 1.2 µM -5% | [2]; at 3.7 µM -7% | [2]; at 11.0 µM -10% | [2]; at 33.0 µM -11% | [3]; at 1.2 µM 1% | [3]; at 3.7 µM 13% | [3]; at 11.0 µM 38% | [4]; at 1.2 µM -20% | [4]; at 3.7 µM -1% | [4]; [16] -153% | [4]; at 11.0 µM 9% | [4]; at 33.0 µM 46% | [4]; [17] 54% | [5]; at 1.2 µM 1% | [5]; at 3.7 µM 0% | [5]; [16] -52% | [5]; at 11.0 µM -6% | [5]; at 33.0 µM 4% | [5]; [17] -24% | [5]; at 50.0 µM 33% | [15]; at 1.2 µM -3% | [15]; at 3.7 µM -6% | [15]; at 11.0 µM -1% | [15]; at 33.0 µM 15% | [6]; [16] -68% | [6]; [17] 40% | [6]; at 50.0 µM 63.1% | [8]; [16] -60% | [8]; [17] -50% | [8]; at 50.0 µM -13.4% | [9]; at 1.2 µM -6% | [9]; at 3.7 µM -4% | [9]; [16] -59% | [9]; at 11.0 µM 3% | [9]; at 33.0 µM 18% | [9]; [17] 40% | [10]; at 1.2 µM -1% | [10]; at 3.7 µM -2% | [10]; at 11.0 µM -4% | [10]; at 33.0 µM 0% | [11]; at 1.2 µM 9% | [11]; at 3.7 µM -4% | [11]; at 11.0 µM -5% | [11]; at 33.0 µM 21% | [12]; at 1.2 µM -1% | [12]; at 3.7 µM -1% | [12]; at 11.0 µM -2% | [12]; at 33.0 µM 46% | [13]; [16] -122% | [13]; [17] 38% | [14]; at 1.2 µM 0% | [14]; at 3.7 µM 6% | [14]; at 11.0 µM 27% | [14]; at 33.0 µM 56%
